# Several values for one entry are separate records, joined by “and”; a condition that tells them apart may be missing. Equal values may be shown once. Records with an inconclusive call do not appear. For part of these data: Results with a measured potency or affinity are listed apart. Activity calls are given as the source filed them. Unless noted, the rule behind the calls is not given here.
# What was measured:
# [1] = molecular target: 6-phosphogluconate dehydrogenase, decarboxylating (Homo sapiens) (UniProt P52209); assay: 6PGD enzyme inhibitors, primary screen, biochemical, human, recombinant enzyme, NADPH absorbance (AID 1159550;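 active = at least 20% inhibition of 6-phosphogluconate dehydrogenase activity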); settings: recombinant 6PGD, NADPH absorbance 341 nm; at 10 µM; stronger effect = higher value
# Sequence of 6-phosphogluconate dehydrogenase, decarboxylating (Homo sapiens) (P52209 whole entry, looked up): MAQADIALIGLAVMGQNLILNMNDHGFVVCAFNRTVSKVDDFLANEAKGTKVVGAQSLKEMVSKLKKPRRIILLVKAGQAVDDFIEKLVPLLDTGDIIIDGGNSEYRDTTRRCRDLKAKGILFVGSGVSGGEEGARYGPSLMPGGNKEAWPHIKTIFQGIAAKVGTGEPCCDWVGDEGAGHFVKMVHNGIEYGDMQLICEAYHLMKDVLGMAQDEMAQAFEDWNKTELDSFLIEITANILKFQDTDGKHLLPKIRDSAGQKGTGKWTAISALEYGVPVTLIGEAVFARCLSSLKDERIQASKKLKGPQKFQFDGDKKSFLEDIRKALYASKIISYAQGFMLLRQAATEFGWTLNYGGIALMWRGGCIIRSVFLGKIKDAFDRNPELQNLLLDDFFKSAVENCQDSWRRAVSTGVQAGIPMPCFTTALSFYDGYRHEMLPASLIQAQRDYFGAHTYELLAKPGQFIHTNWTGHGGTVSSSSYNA
# [2] = system: Aerobactin synthetase IucA (Klebsiella pneumoniae hvKP1); assay: Biochemical IucA enzyme inhibition primary screen of the Spectrum library (AID 1346200); settings: malachite green pyrophosphate, A620, at 8 µM, stronger effect = lower value;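 note: 100% = wells without compound and 0% = wells lacking enzyme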
# [3] = molecular target: Mitogen-activated protein kinase 7 (Homo sapiens) (UniProt Q13164); assay: ERK5 transactivation activators in reporter cells, primary screen, cell-based, HTS (AID 1508626;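 active = luciferase signal above three times the same-plate solvent-only control wells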;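 note: luciferase driven by Gal4-ERK5 fusion binding five Gal4 sites before minimal TATA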); settings: HeLa Gal4-ERK5 transactivation, 18 h, at 5 µM, stronger effect = higher value
# Sequence of Mitogen-activated protein kinase 7 (Homo sapiens) (Q13164 whole entry, looked up, the tested form may be a part): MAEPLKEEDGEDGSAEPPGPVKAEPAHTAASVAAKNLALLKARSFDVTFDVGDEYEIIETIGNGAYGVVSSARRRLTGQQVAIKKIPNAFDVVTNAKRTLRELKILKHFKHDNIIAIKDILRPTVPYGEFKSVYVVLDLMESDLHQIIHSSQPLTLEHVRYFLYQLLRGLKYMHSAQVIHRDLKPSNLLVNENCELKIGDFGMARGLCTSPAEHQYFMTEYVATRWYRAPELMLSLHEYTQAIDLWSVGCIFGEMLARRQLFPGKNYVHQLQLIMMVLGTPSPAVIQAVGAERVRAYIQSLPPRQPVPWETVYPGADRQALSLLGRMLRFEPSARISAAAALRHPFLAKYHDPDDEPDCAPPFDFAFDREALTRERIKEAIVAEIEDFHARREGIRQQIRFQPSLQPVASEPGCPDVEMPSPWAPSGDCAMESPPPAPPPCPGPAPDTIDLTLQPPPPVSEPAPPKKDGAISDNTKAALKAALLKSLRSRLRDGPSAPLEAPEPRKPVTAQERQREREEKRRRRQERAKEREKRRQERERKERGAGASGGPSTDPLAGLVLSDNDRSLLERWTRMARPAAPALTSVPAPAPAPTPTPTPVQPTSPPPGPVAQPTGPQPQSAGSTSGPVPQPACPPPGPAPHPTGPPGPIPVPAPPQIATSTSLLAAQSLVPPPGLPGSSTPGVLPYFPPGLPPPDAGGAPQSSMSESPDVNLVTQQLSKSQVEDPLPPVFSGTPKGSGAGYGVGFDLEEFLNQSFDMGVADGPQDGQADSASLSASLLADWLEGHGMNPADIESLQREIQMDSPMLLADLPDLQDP
# [4] = growth inhibition of DIPG glioma cells, dose response, cell-based, SU-DIPG-XVII, MIPE5.0, CellTiter-Glo, qHTS (AID 1347060; cut-off not given, nearly all actives have AC50 up to about 26 µM); settings: SU-DIPG-XVII viability, CellTiter-Glo ATP luminescence
# [5] = growth inhibition of DIPG glioma cells, dose response, cell-based, SU-DIPG-XIII, MIPE4.0, CellTiter-Glo, qHTS (AID 1347061; cut-off not given, nearly all actives have AC50 up to about 37 µM;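 note: cells exposed to compound for 48 hours before readout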); settings: SU-DIPG-XIII viability, CellTiter-Glo ATP luminescence
# [6] = growth inhibition of DIPG glioma cells, dose response, cell-based, JHH-DIPG-1, MIPE4.0, CellTiter-Glo, qHTS (AID 1347062; cut-off not given, nearly all actives have AC50 up to about 27 µM); settings: JHH-DIPG-1 viability, CellTiter-Glo ATP luminescence
# [7] = growth inhibition of DIPG glioma cells, dose response, cell-based, SU-DIPG-IV, MIPE4.0, CellTiter-Glo, qHTS (AID 1347063; cut-off not given, nearly all actives have AC50 up to about 30 µM;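 note: compound exposure lasted 48 hours before the viability readout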); settings: SU-DIPG-IV viability, CellTiter-Glo ATP luminescence
# [8] = growth inhibition of DIPG glioma cells, dose response, cell-based, SU-DIPG-XIII, MIPE5.0, CellTiter-Glo, qHTS (AID 1347064; cut-off not given, nearly all actives have AC50 up to about 23 µM); settings: SU-DIPG-XIII viability, CellTiter-Glo ATP luminescence
# [9] = viability loss in pontine glioma line – cell-based, SU-DIPG-XXV, MIPE5.0, CellTiter-Glo, qHTS, dose response (AID 1347065; cut-off not given, nearly all actives have AC50 up to about 26 µM;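 note: cells exposed to compound for 48 hours before ATP readout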); settings: CellTiter-Glo ATP luminescence
# [10] = SU-DIPG-VI glioma cell viability, MIPE4.0 library, CellTiter-Glo luminescence, qHTS (AID 1347066; cut-off not given, nearly all actives have AC50 up to about 30 µM;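 note: cells exposed to compound for 48 hours before readout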); settings: CellTiter-Glo ATP luminescence
# [11] = JHH-DIPG-1 glioma cell viability, MIPE5.0 library, CellTiter-Glo luminescence, qHTS (AID 1347067; cut-off not given, nearly all actives have AC50 up to about 26 µM;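 note: cells exposed to compound for 48 hours before readout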); settings: JHH-DIPG-1 glioma viability, CellTiter-Glo ATP luminescence
# [12] = SU-DIPG-XXV glioma cell viability, MIPE5.0 library, qHTS (AID 1347068; cut-off not given, nearly all actives have IC50 up to about 30 µM)
# [13] = survival rescue of mitochondrial mutant cells in low glucose, primary screen, MELAS cybrids, Rieske KO mouse fibroblasts, CellTiter-Glo (AID 1508586;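 active = mean z-score across replicates of 1.96 or higher in either the MELAS or the Rieske mutant cell line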;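 note: z relative to plate mean and SD of compound and empty wells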)
# [14] = molecular target: NAD(+) hydrolase SARM1 (Homo sapiens) (UniProt Q6SZW1); assay: SARM1 TIR NADase inhibitors, cell lysate, NAD-Glo luminescence (AID 1508614;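 active = compound whose remaining NAD level is above about 45 nM, limit read from the data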;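 note: higher remaining NAD means stronger inhibition of SARM1 NADase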); settings: SAM-TIR HEK293T lysate NADase, at 1 µM, stronger effect = higher value
# Sequence of NAD(+) hydrolase SARM1 (Homo sapiens) (Q6SZW1 whole entry, looked up): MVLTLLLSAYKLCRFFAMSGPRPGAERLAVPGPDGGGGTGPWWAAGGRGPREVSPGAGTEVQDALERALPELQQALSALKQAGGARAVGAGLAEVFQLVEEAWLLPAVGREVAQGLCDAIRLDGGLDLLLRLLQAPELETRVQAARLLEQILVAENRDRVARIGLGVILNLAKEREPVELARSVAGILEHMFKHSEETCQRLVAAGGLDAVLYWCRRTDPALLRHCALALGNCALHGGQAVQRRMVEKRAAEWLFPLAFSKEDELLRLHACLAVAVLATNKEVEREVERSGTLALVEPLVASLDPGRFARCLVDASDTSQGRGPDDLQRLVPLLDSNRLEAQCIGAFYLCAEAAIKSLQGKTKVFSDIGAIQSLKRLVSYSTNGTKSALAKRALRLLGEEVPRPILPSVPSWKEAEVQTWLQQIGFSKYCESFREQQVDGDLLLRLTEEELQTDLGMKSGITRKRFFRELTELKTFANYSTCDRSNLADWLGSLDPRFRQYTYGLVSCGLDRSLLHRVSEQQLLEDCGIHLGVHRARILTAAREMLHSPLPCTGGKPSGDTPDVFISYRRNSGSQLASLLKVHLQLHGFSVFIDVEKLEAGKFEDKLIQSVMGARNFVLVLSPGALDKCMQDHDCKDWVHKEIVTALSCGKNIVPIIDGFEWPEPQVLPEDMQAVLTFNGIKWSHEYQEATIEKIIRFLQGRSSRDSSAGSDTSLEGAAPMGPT
# [15] = polyglutamine-triggered caspase-3 activation inhibitors, cell-based (AID 1583); settings: polyglutamine-induced caspase-3 activation, cell assay; stronger effect = higher value;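 tested at 10 µM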
# [16] = suppressors of polyQ aggregation in yeast, 75Q-TubU reporter (AID 1593); settings: Yeast 75Q polyglutamine aggregation reporter
# [17] = rescue of polyQ-huntingtin neuronal dysfunction in worms, whole organism, C. elegans mechanosensory neurons, N-terminal huntingtin (AID 1599); settings: touch response, stronger effect = higher value
# [18] = inhibitors of mitochondrial cytochrome c release, biochemical, purified mitochondria (AID 1603); settings: stronger effect = lower value;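 note: mouse liver mitochondria challenged with calcium chloride; signal normalized to the plate average as 100%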
# [19] = inhibitors of polyQ protein aggregation (AID 1604); settings: polyglutamine-induced protein aggregation inhibition assay; stronger effect = higher value; tested at 2.5 µM
# [20] = enhancers of glutamate uptake in motor neurons, MN-1 cell line (AID 1612); settings: MN-1 motor neuron cells, stronger effect = higher value;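 note: tested at 1 µM final; 0% = mean of DMSO vehicle wells on each plate; positive means more glutamate uptake than control and negative means less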
# [21] = reducers of polyQ inclusions in PC12 cells, cell-based, NGF-treated PC12, GFPQ80 (AID 1614); settings: PC12 NGF-treated GFP-polyQ80 inclusion reduction;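 note: lower means fewer inclusions and 0 means no inclusions at all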
# [22] = suppressors of polyglutamine aggregation in yeast, 75Q-TubH (AID 1616); settings: S. cerevisiae 75Q-TubH polyglutamine aggregation suppression; stronger effect = higher value
# [23] = liver-stage malaria parasite growth inhibition, primary screen, cell-based, HepG2, luciferase luminescence, HepG2 viability (AID 624349; in the data active = parasite load remaining mostly below about 12%, no sharp cut-off; inactive = mostly above about 10%;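 note: 100% = mean of DMSO negative control wells on the same plate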); settings: P. berghei liver stage in HepG2, luciferase luminescence, concentration not given here; parasite load remaining: stronger effect = lower value; viability: measured here: HepG2 viability without parasites
# [24] = sensitizers of A549 cells to miR-34 induction, primary screen, imaging, A549 dox-inducible miR-34, nuclei and caspase counts (AID 1347080;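 active = compounds whose cell count with miR-34 switched on is under 0.7 times the count with it off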); settings: A549 miR-34 inducible, Hoechst nuclei count, 48 h
# [25] = protection against mutant huntingtin cytotoxicity, PC12 cells, LDH release (AID 1610); settings: PC12 mutant huntingtin toxicity, final LDH at 4 uM, stronger effect = lower value
# [26] = mitochondrial permeability transition inhibitors (AID 1580); settings: isolated mitochondria, permeability transition inhibition
# [27] = inhibitors of polyQ aggregate elongation, biochemical, solid-phase synthetic aggregates, QA3 (AID 1585); settings: biotin-polyQ incorporation; EC50: measured here: elongation inhibition potency; inhibition: at 100 µM, stronger effect = higher value
# [28] = polyglutamine aggregation reduction, turbidity readout, qthio, single concentration 25 µM screen (AID 1588); settings: at 25 µM, stronger effect = lower value
# [29] = hESC survival regulators, cell-based (AID 493140); settings: human embryonic stem cell survival screen; stronger effect = higher value;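 note: cells exposed to compounds for four days before counting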
# [30] = MELAS cybrid survival, CellTiter-Glo 48 h, stronger effect = higher value
# [31] = Rieske KO mouse fibroblast survival, CellTiter-Glo 72 h
# [32] = measured here: relative caspase fold change +Dox/-Dox
# [33] = measured here: total cells with miR-34 induction, stronger effect = lower value
# [34] = measured here: total cells without miR-34 induction
compound,measurement,setting,value
COc1c2c(c(CC=C(C)C)c3oc(=O)c(-c4ccc(O)cc4)c(O)c13)OC(C)(C)C=C2,inhibition,[1],-5.17% (inactive)
same,activity remaining,[2],104% (inactive)
same,luciferase signal,[3],60 AU (inactive)
CC(C)C[C@H](CN)CC(=O)O,inhibition,[1],9.49% (inactive)
same,outcome,[4],inactive
same,outcome,[5],inactive
same,outcome,[6],inactive
same,outcome,[7],inactive
same,outcome,[8],inactive
same,outcome,[9],inactive
same,outcome,[10],inactive
same,outcome,[11],inactive
same,outcome,[12],inactive
same,z-score,[13]; [30],-0.0671 (inactive)
same,z-score,[13]; [31],0.159
same,remaining NAD,[14],10 nM (inactive)
N#Cc1c(Cl)cccc1Cl,inhibition,[1],-5.35% (inactive)
same,activity remaining,[2],93.8% (inactive)
same,luciferase signal,[3],52 AU (inactive)
CCCC(C)C1(CC)C(=O)NC(=O)NC1=O (configuration not stated),inhibition,[15],8.8%
same,score,[16],1.08
same,rescue above control,[17],-0.14
same,cytochrome c release ratio,[18],0.79
same,inhibition of aggregation,[19],-14.3%
same,glutamate uptake change,[20],8.51%
same,inclusion score,[21],2
same,aggregation suppression score,[22],0.96
same,parasite load remaining,[23],22.1% (inactive)
same,viability,[23],103%
same,inhibition,[1],-1.31% (inactive)
same,activity remaining,[2],95.4% (inactive)
same,fold change,[24]; stronger effect = lower value,0.918 (inactive)
same,fold change,[24]; [32],2.52
same,cell count,[24]; [33],11200
same,cell count,[24]; [34],12200
same,z-score,[13]; [30],0.13 (inactive)
same,z-score,[13]; [31],-0.121
same,luciferase signal,[3],60 AU (inactive)
CC(=O)Oc1ccc(Cl)c2cccnc12,inhibition,[15],11.4%
same,score,[16],0.08
same,rescue above control,[17],7.46
same,cytochrome c release ratio,[18],1.44
same,inhibition of aggregation,[19],87.2%
same,normalised LDH release,[25],1.08
same,glutamate uptake change,[20],14.2%
same,aggregation suppression score,[22],0.0401
same,parasite load remaining,[23],-5% (inactive)
same,viability,[23],65.2%
same,inhibition,[1],-4.5% (inactive)
same,activity remaining,[2],124% (inactive)
O=C(O)c1ccccc1-c1c2cc(Br)c(=O)cc-2oc2[c]([Hg])c(O)c(Br)cc12,EC50,[26],10 µM (active)
same,inhibition,[15],39.1%
same,EC50,[27],38 µM
same,inhibition,[27],61.6% (active)
same,aggregation (% of control),[28],41.9% (active)
same,score,[16],0.07
same,rescue above control,[17],0
same,cytochrome c release ratio,[18],1.39
same,inhibition of aggregation,[19],57.7%
same,glutamate uptake change,[20],-7.36%
same,aggregation suppression score,[22],0.0281
same,survival,[29],18.6 (inactive)
same,parasite load remaining,[23],62.4% (inactive) and 40.3% (inactive)
same,viability,[23],57.8% and 97.8%
same,inhibition,[1],2.12% (inactive)
same,activity remaining,[2],-1.02% (active)
same,fold change,[24]; stronger effect = lower value,0.908 (inactive)
same,fold change,[24]; [32],2.08
same,cell count,[24]; [33],11900
same,cell count,[24]; [34],13100
same,remaining NAD,[14],56 nM (active)
same,luciferase signal,[3],52 AU (inactive)
CC(=O)O[C@@H]1CC2C(C)(C)[C@H](O)C=C[C@]2(C)C2CC[C@]3(C)C(=CC(=O)O[C@H]3c3ccoc3)[C@@]21C (some centres not stated),inhibition,[1],-4.71% (inactive)
same,activity remaining,[2],105% (inactive)
same,luciferase signal,[3],120 AU (inactive)
CC(C)(C)C(=O)C(Oc1ccc(Cl)cc1)n1cncn1 (configuration not stated),inhibition,[1],12.8% (inactive)
same,activity remaining,[2],127% (inactive)
same,luciferase signal,[3],44 AU (inactive)
COc1cc([C@@H]2c3cc4c(cc3[C@H](OC(C)=O)[C@H]3COC(=O)[C@H]23)OCO4)cc(OC)c1OC,inhibition,[1],-6.91% (inactive)
same,activity remaining,[2],112% (inactive)
same,luciferase signal,[3],244 AU (active)
CCCN(CCC)c1c([N+](=O)[O-])cc(C(F)(F)F)cc1[N+](=O)[O-],inhibition,[1],-18.5% (inactive)
same,activity remaining,[2],95.7% (inactive)
same,luciferase signal,[3],72 AU (inactive)
CCC(C)C(=O)O[C@@H]1C[C@@]2(C)[C@H](c3ccoc3)OC(=O)CC23OC2(C)O[C@]14[C@]1(C)[C@@H](CC(=O)OC)C5(C)CC1(O)[C@](O)(C5OC(=O)C1(C)OC1C)[C@@H](OC(C)=O)[C@]34O2 (some centres not stated),inhibition,[1],-16.5% (inactive)
same,activity remaining,[2],103% (inactive)
same,luciferase signal,[3],12 AU (inactive)

# From PubChem BioAssay
